Measured values: PubChem BioAssay AID602144 (Vanderbilt Specialized Chemistry Center, 2011)
Unmarked numbers belong to inactive results. Calls of active or inactive are those of the source. Rule as the data show it: active = remaining activity below about 50%; inactive = the rest.

Molecular target: Phospholipase D1 (Homo sapiens) (UniProt Q13393)
Assay: cellular phospholipase D1 activity inhibition – Calu-1 cells, single concentration (AID 602144);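 also: tested at 200 nM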
Conditions: cellular PLD1 activity, active compounds read low

Phospholipase D1 (Homo sapiens), sequence (Q13393 whole entry, looked up): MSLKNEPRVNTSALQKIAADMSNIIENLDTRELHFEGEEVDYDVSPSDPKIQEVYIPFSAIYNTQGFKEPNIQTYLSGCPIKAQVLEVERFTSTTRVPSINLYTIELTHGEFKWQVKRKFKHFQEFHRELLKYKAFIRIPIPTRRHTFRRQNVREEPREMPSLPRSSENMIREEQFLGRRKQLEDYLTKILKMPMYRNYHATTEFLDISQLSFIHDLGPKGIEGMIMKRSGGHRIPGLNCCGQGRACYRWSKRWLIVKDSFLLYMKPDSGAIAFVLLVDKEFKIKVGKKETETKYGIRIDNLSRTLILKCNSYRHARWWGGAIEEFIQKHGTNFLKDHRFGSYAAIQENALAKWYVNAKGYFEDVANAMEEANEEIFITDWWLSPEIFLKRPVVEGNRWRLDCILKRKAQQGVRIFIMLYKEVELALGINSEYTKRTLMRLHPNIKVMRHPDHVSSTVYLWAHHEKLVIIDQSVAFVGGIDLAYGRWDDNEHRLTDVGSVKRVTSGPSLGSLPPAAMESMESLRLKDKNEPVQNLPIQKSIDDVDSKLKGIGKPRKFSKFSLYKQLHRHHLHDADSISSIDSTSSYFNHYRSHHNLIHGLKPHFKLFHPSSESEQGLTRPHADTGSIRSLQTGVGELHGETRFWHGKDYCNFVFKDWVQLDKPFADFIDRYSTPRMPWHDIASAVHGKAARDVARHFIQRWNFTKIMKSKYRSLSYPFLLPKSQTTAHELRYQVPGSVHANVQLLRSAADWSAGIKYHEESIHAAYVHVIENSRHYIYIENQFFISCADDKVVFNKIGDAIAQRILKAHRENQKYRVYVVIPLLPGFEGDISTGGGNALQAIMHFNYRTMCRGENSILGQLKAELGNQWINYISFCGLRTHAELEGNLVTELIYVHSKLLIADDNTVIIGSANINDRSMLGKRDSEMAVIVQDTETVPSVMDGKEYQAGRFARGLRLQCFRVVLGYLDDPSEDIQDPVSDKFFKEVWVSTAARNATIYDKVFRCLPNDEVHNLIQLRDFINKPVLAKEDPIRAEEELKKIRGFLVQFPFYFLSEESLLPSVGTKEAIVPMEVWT
Phospholipase D1 (Homo sapiens), sequence (Q13393 whole entry, looked up): as above

| Structure (SMILES) | remaining activity |
| --- | --- |
| O=C(NCCN1CCC(n2c(=O)[nH]c3ccccc32)CC1)c1cc2ccccc2c2c1ccc1ccccc12 | 102% |
| COc1cc(C(=O)NCCN2CCN(c3ccncc3)CC2)ccc1N | 90.7% |
| Cc1cc(C)c(S(=O)(=O)NCCN2CCC(n3c(=O)[nH]c4ccccc43)CC2)c(C)c1 | 133% |
| C[C@H](CN1CCC2(CC1)CNc1ccccc12)NC(=O)c1cnc2ccccc2c1 | 55% |
| CC(=O)c1cccc(NC(=O)NCCN2CCC(n3c(=O)[nH]c4ccccc43)CC2)c1 | 137% |
| C[C@@H](CN1CCC2(CCc3ccccc32)CC1)NC(=O)c1ccc2ccccc2c1 | 91.4% |
| O=C(NCCN1CCC(n2nnc3ccccc32)CC1)c1cnc2ccccc2c1 | 79.2% |
| O=C(NCCN1CCN(c2ccncc2)CC1)c1ccc(F)cc1O | 152% |
| O=C(NCCN1CCC(n2c(=O)[nH]c3ccccc32)CC1)c1ccc(Cc2ccccc2)cc1 | 91.5% |
| C[C@@H](CN1CC=C(n2c(=O)[nH]c3ccccc32)CC1)NC(=O)[C@H]1C[C@@H]1c1ccccc1 | 15.7% (active) |
| CCS(=O)(=O)NCCN1CCC(n2c(=O)[nH]c3ccccc32)CC1 | 121% |
| O=C(N[C@@H](Cc1ccccc1)CN1CCC(n2c(=O)[nH]c3ccccc32)CC1)c1cnc2ccccc2c1 | 116% |
| C[C@@H](CN1CCC(n2c(=O)[nH]c3cc(-c4ccccc4)ccc32)CC1)NC(=O)[C@H]1C[C@@H]1c1ccccc1 | 67.4% |
| O=C(NCCN1CCC(n2c(=O)[nH]c3ccccc32)CC1)c1ccc2c(c1)CCCC2 | 83.6% |
| O=C(NCCN1CCC(C(=O)Nc2ccccc2)CC1)c1ccc2ccccc2c1 | 102% |
| O=C(NCCN1CCN(c2ccncc2)CC1)c1ccc(F)cc1 | 126% |
| O=C(NCCN1CCN(c2ccncc2)CC1)c1cc2ccccc2s1 | 147% |
| O=C(c1ccc2ccccc2c1)N1CCC(n2c(=O)[nH]c3cc(Cl)ccc32)CC1 | 77.3% |
| O=C(NCCN1CCC(n2c(=O)[nH]c3ccccc32)CC1)c1cccc2ccc3ccccc3c12 | 75.2% |
| NC1(CN2CCC(c3nc4ccccc4[nH]3)CC2)CCCC1 (tested in a mixture with another compound) | 81.2% |

| Structure (SMILES) | remaining activity |
| --- | --- |
| O=C(NCCN1CCC(n2c(=O)[nH]c3ccc(F)cc32)CC1)c1ccc(C(F)(F)F)cc1 | 19.1% (active) |
| COc1cccc(N2CCN(CCNC(=O)c3ccc(Cl)cc3)CC2)c1 | 96.1% |
| CC(C)[C@@H](CN1CCC(n2c(=O)[nH]c3ccccc32)CC1)NC(=O)c1ccc(F)cc1 | 103% |
| O=c1[nH]c2ccccc2n1C1CCN(CCNS(=O)(=O)c2ccc([N+](=O)[O-])cc2)CC1 | 119% |
| O=C(N[C@@H](Cc1ccccc1)CN1CCC(n2c(=O)[nH]c3ccccc32)CC1)c1ccc(F)c(F)c1 | 90.2% |
| C[C@H](N)CN1CCC(c2nc3ccccc3n2C)CC1 (tested in a mixture with another compound) | 88.8% |
| C[C@@H](CN1CCC(n2c(=O)[nH]c3ccccc32)CC1)NC(=O)c1cccnc1 | 41.1% (active) |
| O=C(NCCN1CCC(n2c(=O)[nH]c3ccccc32)CC1)Nc1cccc(C(F)(F)F)c1 | 135% |
| O=C1c2ccccc2C(=O)N1CCCNc1cccc(F)c1 | 166% |
| O=C(NCCN1CCC(n2c(=O)[nH]c3ccccc32)CC1)c1ccccc1-c1ccccc1 | 92.1% |
| O=C(CCc1ccccc1)NCCN1CCC(n2c(=O)[nH]c3ccccc32)CC1 | 76.1% |
| O=C(NCCN1CC=C(n2c(=O)[nH]c3ccccc32)CC1)C1CC1c1ccccc1 (stereo not given) | 0% (active) |
| O=C(c1ccc(Cl)cc1)N1CCC2(CC1)C(=O)NCN2c1ccccc1 | 102% |
| O=C(NCCN1CCC(n2c(=O)n(C(=O)c3ccc(Cl)cc3)c3ccccc32)CC1)c1ccc(Cl)cc1 | 27.8% (active) |
| O=C(NCCN1CCC(c2nc3ccccc3[nH]2)CC1)c1ccc2ccccc2c1 | 101% |
| O=C(NCCN1CCC2(C=Cc3ccccc32)CC1)c1cnc2ccccc2c1 | 126% |
| CCCS(=O)(=O)NCCN1CCC(n2c(=O)[nH]c3ccccc32)CC1 | 120% |
| O=C(NCCN1CCC(n2c(=O)[nH]c3ccccc32)CC1)Nc1cccc(OC(F)(F)F)c1 | 131% |
| O=C(NCCN1CCC2(CCc3ccccc32)CC1)c1ccc2ccccc2c1 | 124% |
| CN1CCC2(CCN(CCNC(=O)c3ccc4ccccc4c3)CC2)C1=O | 120% |
